Among all 390,000 compounds or so, about 17,000 (4.4%) were called active. Roughly 8% stayed inconclusive and do not appear here. The call rests on the fitted dose curve; in most records, active means well fitted inhibition curve with a large enough effect; inconclusive means small, poorly fitted or top-dose-only effect; inactive means no such curve, though single readings can be large or run the other way. Many of the other results were omitted from the sample, so actives are more common in it than they were.
On the % scale 0 is the no-effect control and ±100 the full control effect; potency means the concentration at half of the fitted maximal effect.

Lysine-specific demethylase 4A (Homo sapiens), sequence (O75164 whole entry, looked up, the tested form may be a part): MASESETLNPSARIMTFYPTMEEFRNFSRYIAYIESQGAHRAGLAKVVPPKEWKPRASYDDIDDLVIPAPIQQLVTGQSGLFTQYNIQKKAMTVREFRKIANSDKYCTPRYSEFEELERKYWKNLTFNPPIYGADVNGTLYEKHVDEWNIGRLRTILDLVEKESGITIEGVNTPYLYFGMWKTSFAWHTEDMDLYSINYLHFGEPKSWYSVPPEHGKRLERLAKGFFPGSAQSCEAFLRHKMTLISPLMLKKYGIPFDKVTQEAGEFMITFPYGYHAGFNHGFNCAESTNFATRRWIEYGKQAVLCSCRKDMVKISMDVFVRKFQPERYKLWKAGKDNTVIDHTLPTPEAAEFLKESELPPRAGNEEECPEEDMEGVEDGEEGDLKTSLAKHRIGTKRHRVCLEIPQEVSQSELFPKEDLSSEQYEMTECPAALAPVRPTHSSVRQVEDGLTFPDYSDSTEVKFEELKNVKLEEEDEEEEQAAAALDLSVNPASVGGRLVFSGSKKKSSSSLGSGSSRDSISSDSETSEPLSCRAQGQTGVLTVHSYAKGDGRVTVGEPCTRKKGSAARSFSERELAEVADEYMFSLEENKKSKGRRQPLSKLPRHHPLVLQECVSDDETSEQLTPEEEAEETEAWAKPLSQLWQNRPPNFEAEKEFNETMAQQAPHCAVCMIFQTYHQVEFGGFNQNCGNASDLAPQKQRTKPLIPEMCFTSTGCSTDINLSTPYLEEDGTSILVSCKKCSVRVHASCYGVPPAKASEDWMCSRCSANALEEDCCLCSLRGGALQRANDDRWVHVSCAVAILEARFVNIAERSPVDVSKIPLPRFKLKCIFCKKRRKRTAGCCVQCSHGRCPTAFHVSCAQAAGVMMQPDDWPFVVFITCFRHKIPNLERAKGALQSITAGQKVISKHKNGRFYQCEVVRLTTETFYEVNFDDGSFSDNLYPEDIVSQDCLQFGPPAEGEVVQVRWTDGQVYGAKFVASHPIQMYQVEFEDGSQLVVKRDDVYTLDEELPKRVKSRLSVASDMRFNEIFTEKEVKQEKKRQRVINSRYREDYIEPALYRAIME

This test addresses Lysine-specific demethylase 4A (Homo sapiens) (UniProt O75164). The test is described as follows: qHTS Assay for Inhibitors of JMJD2A-Tudor Domain. Further: nearly all actives have a fitted effect of over 50% in size. Particulars: AlphaScreen JMJD2A-Tudor / H3K4me3 peptide binding; series mostly up to 114 µM; activity change, negative = inhibition: at the top concentration.
With `CC(C)(C)c1ccc(OCC(=O)N2CCC(c3nc4ccccc4s3)CC2)cc1`, the “activity change, negative = inhibition” value is -13.2% (inactive). As to `COc1ccccc1-c1noc(CSc2nnc(-c3ccccc3)n2-c2ccc(C)c(C)c2)n1`, the “activity change, negative = inhibition” value is -33.7% (inactive). Still for that read-out and setting: with `Cc1c(NC(=O)CCCOc2ccccc2)cccc1[N+](=O)[O-]` the figure was -23.9% (inactive).

Regarding `C/C(=N/NC(=O)c1ccn(C)n1)c1ccncc1`, the “activity change, negative = inhibition” value was -9.58% (inactive). `CCN(CC)c1cc(NC2CCCCC2)c2c3c(onc13)-c1ccccc1C2=O`: the Potency was 8.91 µM (active). Take `CCc1ccc(NC(=O)c2sc3nc4c(cc3c2N)CN(CC)CC4)cc1`: the Potency was 56.2 µM (active).

Turning to `O=c1cc(CO)oc(C(Nc2cccc([N+](=O)[O-])c2)c2ccccn2)c1O` (configuration not stated), the Potency is 50.1 µM (active).

On to `CCN(C(=O)COC(=O)c1ccccc1O)c1cccc2ccccc12`, for which the “activity change, negative = inhibition” value was 5.48% (inactive). As for `COc1cc(NC(=O)Cn2c(=O)n(Cc3ccco3)c(=O)c3oc4ccccc4c32)cc(OC)c1`, the “activity change, negative = inhibition” value was -12.1% (inactive).

`CC/S(CC1CC1(Cl)Cl)=N\S(=O)(=O)c1ccc(C)cc1` (configuration not stated): the “activity change, negative = inhibition” value was -13.1% (inactive). With `O=S(=O)(c1cccs1)N1CCN(CCOc2ccccc2)CC1`, the “activity change, negative = inhibition” value was -7.9% (inactive). Still for that read-out and setting: the figure for `CCCCOC(=O)/C(C#N)=C/c1ccc(-c2cccc(C(F)(F)F)c2)o1` is -25.2% (inactive); for `Cc1ccc(F)cc1NC(=O)CCSc1nc(-c2ccco2)cc(C(F)(F)F)n1` it is -14.1% (inactive); for `O=C(Cn1cnc2c(OCc3ccccc3)ncnc21)NCCCn1ccnc1` it is -13.8% (inactive). The same measure, in the same setting: the figure for `COc1ccccc1-n1cnc2cc(NS(=O)(=O)c3ccccc3)ccc21` is -24.5% (inactive); for `CCOc1ccc(Nc2ncnc3scc(-c4ccc(OC)cc4)c23)cc1` it is -0.662% (inactive). Turning to `COCCNC(=O)Nc1ccc2nc(-c3ccco3)c(-c3ccco3)nc2c1`, the Potency was 20 µM (active).

With `COc1ccc(C2C(C#N)=C(N)N(c3ncn[nH]3)C3=C2C(=O)CCC3)cc1` (configuration not stated), the “activity change, negative = inhibition” value was -18% [at 11.4 µM] (inactive).

For the compound `Cc1cccc(C2c3[nH]c4ccccc4c3CCN2C(=O)c2cc(-c3cccn3C)n[nH]2)n1` (configuration not stated), the Potency was 56.2 µM (active). With `Cc1cc(C)c2oc(-c3cccc(NC(=O)c4cccc(F)c4)c3C)nc2c1`, the “activity change, negative = inhibition” value is -10.8% (inactive). As to `CN(Cc1ccccc1)C(=O)c1cn(C)c2ccc(S(=O)(=O)N(C)C3CCCCC3)cc2c1=O`, the “activity change, negative = inhibition” value is 1.67% (inactive). On the same count and under the same terms, with `COc1ccccc1Nc1cc(C(=O)NCCCN(C)C2CCCCC2)c2ccccc2n1` the figure was -23.3% (inactive); with `CCOC(=O)C1CCN(c2ccc(C(=O)O)cc2[N+](=O)[O-])CC1`, -9.25% (inactive); with `CCN1CCN(c2ncnc3c2cnn3-c2ccc(C)c(C)c2)CC1`, -21.7% (inactive).

As to `COc1ccc(S(=O)(=O)Nc2ccccc2C(=O)N2CCCC2)cc1C`, the “activity change, negative = inhibition” value is -9.89% (inactive). On to `C#CCOc1ccccc1/C=C1/C(=O)ON=C1C`, for which the “activity change, negative = inhibition” value was -25.8% (inactive). On to `COc1cc(CNCc2cccs2)cc(Br)c1OC`, for which the “activity change, negative = inhibition” value was -0.752% (inactive). For `CCN(CC)P(=O)(/C(Cl)=C\Nc1c(C)n(C)n(-c2ccccc2)c1=O)N(CC)CC`, the Potency was 15.8 µM (active). The same measure, in the same setting: the figure for `Cc1cc(C)nc(Nc2n[nH]c(-c3ccccc3N)n2)n1` is 2.24 µM (active).

For the compound `Cc1ccc2oc3c(c(=O)c2c1)C(c1ccc([N+](=O)[O-])cc1)N(CCCN1CCOCC1)C3=O` (configuration not stated), the “activity change, negative = inhibition” value is -12.9% (inactive). As to `O=C(COc1ccccc1Cl)Nc1ccc2nc(SCC(=O)N3CCCC3)sc2c1`, the “activity change, negative = inhibition” value is -12.6% (inactive).

Regarding `NC(=O)C1CCN(C2OC(=O)c3ccccc32)CC1` (configuration not stated), the “activity change, negative = inhibition” value is -12.3% (inactive). Consider `O=C(Cn1c(=O)n(-c2ccc(F)cc2)c(=O)c2sccc21)Nc1cccc(C(F)(F)F)c1`, for which the “activity change, negative = inhibition” value was -13.7% (inactive). Turning to `COc1ccc(Cl)cc1NC(=O)CSc1nc(-c2cccs2)cc(C(F)(F)F)n1`, the “activity change, negative = inhibition” value was -8.59% (inactive). With `O=C(C1CCCN(S(=O)(=O)c2ccc([N+](=O)[O-])cc2)C1)N1CCCCC1` (configuration not stated), the “activity change, negative = inhibition” value is -6.21% (inactive). On to `CCc1ccc(NC(=O)c2cc3c(=O)n(Cc4cccnc4)ccc3nc2C)cc1`, for which the “activity change, negative = inhibition” value was -14.7% (inactive). Take `C=CCCC(=O)Nc1nc(C)c(-c2csc(Nc3ccc(Cl)cc3)n2)s1`: the Potency is 63.1 µM (active).

As for `Cc1cc(C)c(NC(=O)c2cc3sc(Cl)cc3n2C)c(C)c1`, the “activity change, negative = inhibition” value was -1.09% (inactive). As for `O=C(O)c1cccc(N=NN2CCCCCC2)c1`, the “activity change, negative = inhibition” value was -9.09% (inactive). As to `COc1ccc(OC)c(NC(=O)CN(C)CCOc2ccc(Br)cc2)c1`, the “activity change, negative = inhibition” value is -21.7% (inactive). For `COc1ccccc1Nc1c2c(nc3ccc(NC(=O)/C=C/c4cc(OC)c(OC)c(OC)c4)cc13)CCCC2`, the Potency is 15.8 µM (active).

For the compound `CCc1ccc(OCCCn2c(CCCNC(=O)C3CCCCC3)nc3ccccc32)cc1`, the “activity change, negative = inhibition” value is -13.1% [at 57.1 µM] (inactive). Regarding `COc1ccc(CN2CCCC(N3CCc4ccccc4C3)C2)c(O)c1` (configuration not stated), the “activity change, negative = inhibition” value was -25.6% (inactive).

With `CCOc1ccc(C(=O)/C=C/c2cn(CC(O)CN3CCCCCC3)c3ccccc23)cc1` (configuration not stated), the Potency is 70.8 µM (active). On to `O=C(c1ccc(S(=O)(=O)NCc2ccco2)cc1)N1CCN(c2ccccc2)CC1`, for which the “activity change, negative = inhibition” value was -30.3% (inactive). On to `COc1ccc(CNC(=O)Cc2coc3ccc(C(C)C)cc23)cc1`, for which the “activity change, negative = inhibition” value was -7.64% (inactive).

With `Cc1nn(C(=O)c2c(F)cccc2F)c(C)c1S(=O)(=O)N1CCOCC1`, the “activity change, negative = inhibition” value was -6.39% (inactive).

With `Cc1cc(NC(=O)COc2ccccc2C#N)no1`, the “activity change, negative = inhibition” value is -12.1% (inactive).

For `COc1ccccc1C(=O)OCc1cc(=O)n2nc(-c3cccs3)sc2n1`, the “activity change, negative = inhibition” value was -26.7% (inactive).

Regarding `COc1cccc(CNC(=O)C(NS(=O)(=O)c2ccc3nc(C)sc3c2)C(C)C)c1` (configuration not stated), the “activity change, negative = inhibition” value is 2.32% (inactive).

Regarding `Cc1ccc(OCCOCCOc2ccc(Br)cc2/C=N\NC(=O)c2ccncc2)cc1`, the “activity change, negative = inhibition” value is -16.9% (inactive). In the case of `Cc1nc(CNc2ncnc3ccc(-c4ccc5c(c4)OCO5)cc23)cs1`, the Potency is 79.4 µM (active). With `COc1ccc(C(=O)c2oc3ccccc3c2NC(=O)COc2cccc(C)c2)cc1`, the “activity change, negative = inhibition” value is -1.6% (inactive).

`CC(C)(C)c1ccc(C(=O)NCC(c2ccco2)S(=O)(=O)c2ccc(F)cc2)cc1` (configuration not stated): the “activity change, negative = inhibition” value is -9.42% (inactive).

Take `CC(C)N1CCc2c(sc(NC(=O)Cc3ccccc3)c2C#N)C1`: the “activity change, negative = inhibition” value is -12.7% (inactive). In the case of `COc1cccc(CNC(=O)CN2C(=O)CCc3cc(S(=O)(=O)N4CCOCC4)ccc32)c1`, the “activity change, negative = inhibition” value is -9.6% (inactive).

Regarding `Cc1ccc(NCc2n[nH]c(=S)n2-c2ccccc2)cc1Cl`, the “activity change, negative = inhibition” value was -18.5% (inactive).

Turning to `Cc1ccc(NC(=S)N(CCCN2CCC(C)CC2)Cc2ccco2)cc1`, the “activity change, negative = inhibition” value is -28.5% (inactive).

For `CCN(CC)S(=O)(=O)c1ccc(NC(=O)c2cccnc2Cl)c(NC(=O)c2cccnc2Cl)c1`, the Potency was 31.6 µM (active). As for `Cc1cccc(C)c1-n1ncc(C(=O)NCCCN2CCCCC2)c1C1CCN(C(=O)OC(C)(C)C)CC1`, the “activity change, negative = inhibition” value was 1.94% (inactive). The same measure, in the same setting: with `Cc1ccc(NC(=O)CCC(=O)N/N=C/c2ccco2)c(C)c1` the figure was -15% (inactive); with `C[n+]1ccc(/C=C/c2c[nH]c3ccccc23)cc1`, -0.69% (inactive). `COc1ccc(CCNC(=O)c2cnc3sc(N4CCCCCC4)nn3c2=O)cc1OC`: the “activity change, negative = inhibition” value was -12.7% (inactive). In the case of `Cc1cc(C)c(C=NNc2nc3c([nH]2)c(=O)n(C)c(=O)n3C)c(C)c1`, the “activity change, negative = inhibition” value is -17.9% (inactive). For the compound `COc1ccccc1CNC(=O)c1ccc(CS(=O)(=O)c2ccccc2)o1`, the “activity change, negative = inhibition” value is -7.86% (inactive). In the case of `CC1CCN(C(=O)Cn2c(=O)n(-c3ccc(Cl)cc3)c(=O)c3c4c(sc32)CCC4)CC1`, the “activity change, negative = inhibition” value was -8.53% (inactive). Still for that read-out and setting: the figure for `CCc1ccccc1N1C(=O)CN(S(=O)(=O)CC)CC1(C)C(=O)NC1CCCCC1` (configuration not stated) is -4.62% (inactive).
